For one compound, AC50 results are on record in PubChem BioAssay AID2284142 (EPA ToxCast).

Calls of active or inactive are those of the source. Rule for the calls: active = hit-call score of the fitted dose curve at least 0.9, where 1 is the maximum; inactive = score below 0.9.

human Adenosine Receptor A1 Agonism, ADORA1 (gene 134), sequence (P30542 whole entry, looked up): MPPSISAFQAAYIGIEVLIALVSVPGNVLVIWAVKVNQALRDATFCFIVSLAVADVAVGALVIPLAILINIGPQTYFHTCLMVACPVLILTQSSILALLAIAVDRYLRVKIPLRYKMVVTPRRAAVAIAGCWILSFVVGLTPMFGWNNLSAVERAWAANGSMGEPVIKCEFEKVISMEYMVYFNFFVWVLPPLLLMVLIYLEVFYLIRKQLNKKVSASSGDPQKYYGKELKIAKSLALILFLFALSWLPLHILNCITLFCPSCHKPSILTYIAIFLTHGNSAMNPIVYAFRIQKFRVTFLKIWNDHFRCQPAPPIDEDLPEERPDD

This test has as its target human Adenosine Receptor A1 Agonism, ADORA1 (gene 134) (UniProt P30542). Nature of the test: ERF_FR_GPCR_hADORA1: Eurofins (ERF) G Protein-Coupled Receptor (GPCR) Radioligand Binding LeadHunter Assay for human Adenosine Receptor A1 Agonism. Here is the method: ERF_FR_GPCR_hADORA1 is a biochemical, single-readout assay that uses extracted gene-proteins in a cell-free assay. Measurements were taken 1 hour after chemical dosing in a 96-well plate. See A1 Human Adenosine GPCR Binding (Agonist Radioligand) Assay, Cerep.ERF_FR_GPCR_hADORA1 is an assay component calculated from the ERF_FR_GPCR_hADORA1 assay. It is designed to measure radioligand binding using a type of binding reporter as detected by scintillation counting with radiometry technology.Data from the assay component ERF_FR_GPCR_hADORA1 was analyzed at the assay endpoint, ERF_FR_GPCR_hADORA1, in the positive analysis fitting direction relative to DMSO as the negative control and baseline of activity. Using a type of binding reporter, […] activity can be used to understand changes in binding as they relate to gene ADORA1. To generalize the intended target to other relatable targets, this assay endpoint is annotated to the gpcr intended target family, where the subfamily is adenosine.
2) Dose Response: 90 ul of 10 mM stock -OR- 1 mg (pre-weighed) for a top concentration at 10 uM.
Usually AC50 stands for the concentration giving half of the maximal activity seen. For the compound `O=C(/C=C/c1ccc(O)cc1)CC(=O)/C=C/c1ccc(O)cc1`, the concentration at half-maximal activity (AC50) was 1.92 µM (active).
